Measured values taken from PubChem BioAssay AID1159580 (chemical genetic matrix, 2015).
Several values for one entry are separate records, joined by “and”; a condition that tells them apart may be missing. Equal values may be shown once. The whole screen tested about 5,500 compounds, of which about 2,000 (36%) were called active. Inconclusive results (about 18%) are left out. Rule as the data show it: active = normalized growth mostly below about 0.91 (no sharp cut-off); inconclusive = no clear call, values can overlap the other calls; inactive = mostly above about 0.92. The list shows a part of the results.

Assay: chemical genetic growth profiling, strain panel (AID 1159580);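 also: tested at 20 µM; growth read once vehicle control cultures reached saturation at 30 °C; 1 = growth at the plate median or of vehicle wells; lower values mean less growth of the strain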
Conditions: S. cerevisiae deletion strains, growth OD

Measured: normalized growth

Cc1cc(=O)oc2c(O)c(O)ccc12
inactive: locus YAL021C, strain ccr4, active compounds read low 0.981 | locus YAL026C, strain drs2, active compounds read low 0.967 | locus YAL030W, strain snc1, active compounds read low 0.964 | locus YBL061C, strain skt5, active compounds read low 0.966 | locus YBR009C, strain hhf1, active compounds read low 0.966 | locus YBR021W, strain FUR4, active compounds read low 0.975 | locus YBR023C, strain chs3, active compounds read low 0.975 | locus YBR171W, strain sec66, active compounds read low 0.975 | locus YBR229C, strain ROT2, active compounds read low 1 | locus YBR231C, strain swc5, active compounds read low 0.978 | locus YBR279W, strain paf1, active compounds read low 0.973 | locus YCL011C, strain gbp2, active compounds read low 0.958 | locus YCL016C, strain dcc1, active compounds read low 0.972 | locus YCL029C, strain bik1, active compounds read low 0.999 | locus YCL061C, strain MRC1, active compounds read low 0.992 | locus YCL069W, strain vba3, active compounds read low 0.976 | locus YCR088W, strain abp1, active compounds read low 0.965 | locus YDL005C, strain med2, active compounds read low 0.958 | locus YDL035C, strain GPR1, active compounds read low 1.01 | locus YDL040C, strain nat1, active compounds read low 0.98 | locus YDL074C, strain BRE1, active compounds read low 0.993 | locus YDL101C, strain DUN1, active compounds read low 1.01 | locus YDL134C, strain PPH21, active compounds read low 1.02 | locus YDL185W, strain tfp1, active compounds read low 1 | locus YDL192W, strain arf1, active compounds read low 1 | locus YDR001C, strain nth1, active compounds read low 0.968 | locus YDR069C, strain doa4, active compounds read low 0.963 | locus YDR101C, strain arx1, active compounds read low 1.02 | locus YDR137W, strain rgp1, active compounds read low 0.94 | locus YDR150W, strain NUM1, active compounds read low 1.01 | locus YDR159W, strain sac3, active compounds read low 0.967 | locus YDR162C, strain NBP2, active compounds read low 1.02 | locus YDR195W, strain ref2 0.913 | locus YDR297W, strain sur2, active compounds read low 0.979 | locus YDR318W, strain mcm21, active compounds read low 0.993 | locus YDR334W, strain swr1, active compounds read low 0.968 | locus YDR335W, strain msn5, active compounds read low 0.981 | locus YDR388W, active compounds read low 0.994 | locus YDR392W, strain spt3, active compounds read low 0.973 | locus YDR502C, strain sam2, active compounds read low 1 | locus YEL003W, strain gim4, active compounds read low 0.976 | locus YEL037C, strain rad23, active compounds read low 0.934 | locus YEL061C, strain CIN8 (second series), active compounds read low 0.952 | locus YEL061C, strain CIN8, active compounds read low 1 | locus YER015W, strain faa2, active compounds read low 1 | locus YER016W, strain bim1, active compounds read low 0.986 | locus YER110C, active compounds read low 0.993 | locus YER111C, strain swi4, active compounds read low 0.957 | locus YER155C, strain BEM2 (second series), active compounds read low 0.987 | locus YER155C, strain BEM2, active compounds read low 1.01 | locus YER167W, strain BCK2, active compounds read low 1.01 | locus YFR010W, strain ubp6, active compounds read low 0.947 | locus YGL078C, strain dbp3, active compounds read low 1 | locus YGL086W, strain mad1, active compounds read low 0.991 | locus YGL167C, strain pmr1, active compounds read low 0.943 | locus YGL173C, strain kem1, active compounds read low 0.987 | locus YGL227W, strain vid30, active compounds read low 0.962 | locus YGL240W, strain doc1, active compounds read low 0.979 | locus YGL248W, strain PDE1, active compounds read low 1.01 | locus YGL253W, strain hxk2, active compounds read low 0.974 | locus YGR135W, strain pre9, active compounds read low 0.988 | locus YGR229C, strain SMI1, active compounds read low 1 | locus YGR252W, strain gcn5, active compounds read low 0.977 | locus YHR013C, strain ard1, active compounds read low 0.942 | locus YHR027C, strain rpn1, active compounds read low 0.973 | locus YHR030C, strain SLT2, active compounds read low 1 and 0.999 | locus YHR079C, strain IRE1 (second series), active compounds read low 1 | locus YHR079C, strain IRE1, active compounds read low 0.983 | locus YHR094C, strain hxt1, active compounds read low 1.02 | locus YHR129C, strain ARP1, active compounds read low 1 | locus YHR142W, strain chs7, active compounds read low 0.973 | locus YHR200W, strain rpn10, active compounds read low 1.02 | locus YIL066C, strain RNR3, active compounds read low 1.02 | locus YIL073C, strain SPO22, active compounds read low 1.03 | locus YIL125W, strain kgd1, active compounds read low 0.975 | locus YIR030C, strain dcg1, active compounds read low 1 | locus YJL092W, strain hpr5, active compounds read low 0.978 | locus YJL095W, strain BCK1 (second series), active compounds read low 0.988 | locus YJL095W, strain BCK1, active compounds read low 0.98 and 0.997 | locus YJL115W, strain asf1, active compounds read low 0.975 | locus YJL129C, strain trk1, active compounds read low 0.972 | locus YJL134W, strain LCB3, active compounds read low 1.01 | locus YJL154C, strain vps35, active compounds read low 0.976 | locus YJL164C, strain tpk1, active compounds read low 0.985 | locus YJL166W, strain qcr8, active compounds read low 1 | locus YJL168C, strain set2, active compounds read low 0.993 | locus YJL187C, strain SWE1 (second series), active compounds read low 1 | locus YJL187C, strain SWE1, active compounds read low 0.976
